Among the data in PubChem BioAssay are z-score and composite z-score values, retold here.

Assay [1] can be described thus: compound effects on lung adenocarcinoma cell viability – A549, calcein-AM fluorescence, 48 h, basal, profiling panel (AID 1162). Also: test concentration not given here. As to conditions: higher = more signal.
Assay [2] is described as follows: compound effects on differentiated 3T3-L1 adipocyte viability – cell-based, 3T3-L1 adipocytes, calcein-AM fluorescence, 48 h, basal, profiling panel (AID 1163). Also: test concentration not given here. As to conditions: 3T3-L1 adipocytes viability, higher = more signal.
Assay [3] is described as follows: compound effects on hepatocellular carcinoma cell viability – HepG2, calcein-AM fluorescence, 48 h, basal, profiling panel (AID 1164). Also: test concentration not given here. As to conditions: higher = more signal.
Assay [4] is described as follows: compound effects on multiple myeloma cell viability – MM1S, calcein-AM fluorescence, 48 h, basal, profiling panel (AID 1165). Also: test concentration not given here. As to conditions: higher = more signal.
A short description of assay [5]: calcein-AM signal in unstimulated myeloma cells – cell-based, calcein-AM fluorescence, 48 h, PK04 Diversity Set, profiling panel (AID 1166).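 Also: cells grown under basal conditions without added stimulus; test concentration not given here.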 Particulars: RPMI8226 myeloma viability, higher = more signal.
Assay [6] can be described thus: JC-1 mitochondrial signal, unstimulated HepG2 cells – cell-based, JC-1 fluorescence, 24 h, 100 nL compound, profiling panel (AID 1167). Also: test concentration not given here. As to conditions: HepG2 mitochondrial potential, higher = more signal.
The nature of assay [7]: JC-1 mitochondrial signal, unstimulated adipocytes – cell-based, JC-1 fluorescence, 3T3-L1 adipocytes, 24 h, 100 nL compound, profiling panel (AID 1168). Also: test concentration not given here. As to conditions: JC-1 mitochondrial fluorescence, higher = more signal, called active from +8 up or from −8 down.
The nature of assay [8]: JC-1 mitochondrial signal, unstimulated myeloma cells – cell-based, JC-1 fluorescence, RPMI8226, 24 h, 100 nL compound, profiling panel (AID 1169). Also: test concentration not given here. Particulars: JC-1 mitochondrial potential fluorescence, higher = more signal.
The nature of assay [9]: JC-1 mitochondrial signal, unstimulated MM1S myeloma – cell-based, JC-1 fluorescence, 24 h, 100 nL compound, profiling panel (AID 1170). Also: test concentration not given here. Particulars: MM1S mitochondrial potential, higher = more signal.
The nature of assay [10]: resazurin metabolic signal in A549 cells – cell-based, resazurin fluorescence, 24 h, PK04 Diversity Set, profiling panel (AID 1171). Also: test concentration not given here. As to conditions: A549 viability, higher = more signal, called active from +8 up or from −8 down.
Assay [11] is described as follows: resazurin metabolic signal in HepG2 cells – cell-based, resazurin fluorescence, 24 h, PK04 Diversity Set, profiling panel (AID 1172). Also: test concentration not given here. As to conditions: HepG2 viability, higher = more signal. (Resazurin is reduced to fluorescent resorufin, in cell work by metabolically active cells.)
A short description of assay [12]: budding yeast growth changes without added modifier – OD600, strain BY4716, 24 h, basal condition, primary screen (AID 1173). Particulars: S. cerevisiae BY4716 growth, OD600, 24 h; higher = more signal, called active from +8 up or from −8 down.
A short description of assay [13]: viability profiling in MM1S myeloma cells – cell-based, resazurin fluorescence, basal, 24 h, PK04 Diversity Set, profiling panel (AID 1174). Also: test concentration not given here. Particulars: higher = more signal, called active from +8 up or from −8 down.
The target in assay [14] is Dihydroorotate dehydrogenase (quinone), mitochondrial (Plasmodium falciparum (isolate 3D7)) (UniProt Q08210). Nature of the assay: inhibition of P. falciparum DHODH – biochemical, C-terminal His tag, absorbance 600 nm, primary screen (AID 1175).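 Also: recombinant parasite enzyme with a five histidine tag at its C terminus; test concentration not given here.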 Particulars: PfDHODH enzyme, DCIP absorbance 600 nm; higher = more signal, called active from +8 up or from −8 down.
Dihydroorotate dehydrogenase (quinone), mitochondrial (Plasmodium falciparum (isolate 3D7)), sequence (Q08210 whole entry, looked up): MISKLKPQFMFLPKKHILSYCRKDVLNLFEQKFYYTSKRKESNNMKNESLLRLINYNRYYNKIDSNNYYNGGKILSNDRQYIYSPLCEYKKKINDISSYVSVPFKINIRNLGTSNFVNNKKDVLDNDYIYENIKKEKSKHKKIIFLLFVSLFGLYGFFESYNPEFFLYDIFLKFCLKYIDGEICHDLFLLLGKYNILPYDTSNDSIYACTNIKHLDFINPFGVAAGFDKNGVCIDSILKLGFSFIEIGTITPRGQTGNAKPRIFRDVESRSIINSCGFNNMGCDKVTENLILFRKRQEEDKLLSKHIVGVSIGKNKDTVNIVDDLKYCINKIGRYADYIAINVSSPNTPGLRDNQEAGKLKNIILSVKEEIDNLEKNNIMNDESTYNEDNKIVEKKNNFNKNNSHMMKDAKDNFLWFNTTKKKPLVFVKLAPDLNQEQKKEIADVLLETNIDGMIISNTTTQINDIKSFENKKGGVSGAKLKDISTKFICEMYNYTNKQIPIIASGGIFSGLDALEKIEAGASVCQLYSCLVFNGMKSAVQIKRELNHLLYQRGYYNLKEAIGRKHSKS
Assay [15] in a line: inhibition of PAO1 biofilm formation – strain PAO1, LB-PBS medium, absorbance 600 nm, primary screen (AID 1176). Also: test concentration not given here. Particulars: P. aeruginosa PAO1 growth/biofilm, A600, 12 h; higher = more signal.
The nature of assay [16]: growth modulation of vineyard yeast isolate – strain RM11-1a, OD600, basal, 24 h, primary screen (AID 1177).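 Also: cultures grown under basal conditions with no added stressor; test concentration not given here.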 As to conditions: S. cerevisiae RM11-1a growth, OD600, 24 h; higher = more signal, called active from +8 up or from −8 down.
The nature of assay [17]: growth of efflux-deficient E. coli DRC39 – strain DRC39, OD650, 24 h, E. coli filamentation inducers, primary screen (AID 1178).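 Also: growth measured as culture turbidity by optical density at 650 nm; test concentration not given here.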 As to conditions: E. coli DRC39 acrAB, higher = more signal, called active from +8 up or from −8 down.
A short description of assay [18]: growth of efflux-deficient E. coli DRC39 – strain DRC39, OD650, 48 h, E. coli filamentation inducers, primary screen (AID 1179).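 Also: screen aims at cell division blockers that make cells filament.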 As to conditions: E. coli DRC39 delta-acrAB growth, higher = more signal, called active from +8 up or from −8 down.
A short description of assay [19]: viability profiling in RPMI8226 myeloma cells – cell-based, resazurin fluorescence, basal, 24 h, PK04 Diversity Set, profiling panel (AID 1180).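 Also: RPMI8826 multiple myeloma cell line at 5000 cells per well; test concentration not given here.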 Particulars: higher = more signal.
Assay [20] deals with E3 ubiquitin-protein ligase XIAP (Homo sapiens) (UniProt P98170). Nature of the assay: small molecules binding XIAP protein – biophysical, small-molecule microarray, fluorescence 635 nm, primary screen (AID 1181).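 Also: score merges 667 nm emission and signal to noise over triplicate slides.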 As to conditions: higher = more signal.
E3 ubiquitin-protein ligase XIAP (Homo sapiens), sequence (P98170 whole entry, looked up): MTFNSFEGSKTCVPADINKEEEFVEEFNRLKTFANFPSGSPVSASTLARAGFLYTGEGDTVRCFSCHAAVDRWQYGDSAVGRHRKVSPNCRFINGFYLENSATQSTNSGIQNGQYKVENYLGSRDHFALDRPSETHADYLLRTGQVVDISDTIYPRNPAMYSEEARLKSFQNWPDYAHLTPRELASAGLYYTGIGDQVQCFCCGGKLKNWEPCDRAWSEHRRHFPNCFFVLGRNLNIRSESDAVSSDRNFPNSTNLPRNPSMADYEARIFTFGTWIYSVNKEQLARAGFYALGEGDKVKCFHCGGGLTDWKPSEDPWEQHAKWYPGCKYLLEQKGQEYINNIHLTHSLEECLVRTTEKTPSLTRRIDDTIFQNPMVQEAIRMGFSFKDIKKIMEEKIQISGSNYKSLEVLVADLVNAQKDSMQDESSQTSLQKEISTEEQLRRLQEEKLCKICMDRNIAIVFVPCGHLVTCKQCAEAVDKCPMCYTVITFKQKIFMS

Calls of active or inactive are those of the source. Unless noted, no rule for the calls is given here.

For `O=C1N(Cc2ccccc2)c2ccccc2[C@H]2OC(c3ccc(OCCCO)cc3)=N[C@@]12Cc1ccccc1`, the z-score is -1.22 in assay [1]; 1.93 in assay [2]; -1.78 in assay [3]; -2.75 in assay [4]; -4.59 in assay [5]; -0.67 in assay [6]. The z-score in [7] was 1.56 (inactive); in assay [8], -1.26; in assay [9], -1.66; in assay [10] it was -2.1 (inactive); in assay [11], -1.46; in assay [12], -0.084 (inactive). The z-score in assay [13] is -3.4 (inactive); in [15] it was 0.565 (inactive); in [16] it was 2.15 (inactive); in [17], 0.383 (inactive); in assay [18], -0.362 (inactive); in [19] it was -3.36. Besides, the composite z-score in assay [14] is 0.983 (inactive); in assay [20] it was 0.0297.

As for `COC(=O)[C@@]1(Cc2ccccc2CN=[N+]=[N-])COC(c2ccc(OCCCO)cc2)=N1`, the z-score in assay [1] is -1.19; in [2], -0.19; in [3], -0.891; in [4], -3.53; in [5] it was -0.691; in assay [6] it was -2.15. The z-score was -0.428 (inactive) in assay [7]; -1.01 in [8]; 0.515 in assay [9]; -0.657 (inactive) in assay [10]; -0.639 in assay [11]; -5.02 (inactive) in assay [12]. The z-score in assay [13] was -1.75 (inactive); in assay [15], 1.07 (inactive); in assay [16], 0.593 (inactive); in assay [17], 0.544 (inactive); in [18], -0.74 (inactive); in assay [19], -0.39. The composite z-score in assay [14] was 0.37 (inactive); in [20], -0.0582.

Regarding `C=C(CCCC)/C(=C/C[C@H](OC(C)=O)c1cccc(OCCO)c1)c1cc(C(=O)OC)ccc1OC`, the z-score in [1] was 2.28; in [2], 0.477; in assay [3], 0.651; in assay [4], -0.965; in assay [5], -2.14; in assay [6] it was 2.19. The z-score in assay [7] was 0.18 (inactive); in [8] it was -0.111; in assay [9] it was 0.309; in [10], 2.7 (inactive); in assay [11] it was 2.33; in assay [12] it was -0.456 (inactive). Also, the z-score was 1.44 (inactive) in assay [13]; 0.473 (inactive) in assay [15]; -0.515 (inactive) in assay [16]; 1.85 (inactive) in assay [17]; 1.34 (inactive) in assay [18]; 1.43 in assay [19]. Further, the composite z-score is -0.989 (inactive) in assay [14] and -0.0297 in assay [20].

Regarding `CCCCN1CC=CC23O[C@@H]4C=CCOC(=O)[C@@H]4[C@H]2C(=O)N(CCO)[C@@H]3C1=O` (stereo not given in full), the z-score is 0.0738 in assay [1]; -0.426 in assay [2]; 0.442 in assay [3]; -1.05 in assay [4]; 0.342 in assay [5]; -0.454 in [6]. Besides, the z-score in assay [7] is 0.302 (inactive); in assay [8], 0.837; in assay [9], -0.209; in [10] it was -0.437 (inactive); in assay [11] it was -0.394; in assay [12], 1.31 (inactive). The z-score in assay [13] is -0.202 (inactive); in assay [15] it was -0.208 (inactive); in [16], -0.322 (inactive); in assay [17], 0.233 (inactive); in [18], 0.109 (inactive); in [19], -0.236. Besides, the figures for the composite z-score in [14] and in [20] were -0.161 (inactive) and -0.239, respectively.

Regarding `C[N+](C)(C)CCCC[C@@H]1NC(=O)[C@H]2C[C@@H](C(=O)NCCCCCNC(=O)CS)[C@@H](c3ccc(O)cc3)N2C1=O`, the z-score in assay [1] was 0.809; in [2], -0.464; in [3], 0.664; in assay [4], 0.949; in assay [5] it was -1.51; in assay [6], 1.45. The z-score in [7] was -0.0341 (inactive); in [8] it was 0.287; in [9], -0.013; in [10], -0.567 (inactive); in assay [11], -0.532; in [12], -0.905 (inactive). In addition, the z-score in assay [13] is 0.469 (inactive); in assay [15] it was 0.82 (inactive); in assay [16], -2.28 (inactive); in [17], 0.902 (inactive); in [18], 1.33 (inactive); in assay [19] it was -0.178. For the same molecule, the composite z-score was -1.3 (inactive) in [14] and -0.216 in assay [20].

As to `CC(=O)c1ccc(C(O)C2C=CC3C(=O)N(C)C(=O)C3N2NC(=O)OC(C)(C)C)cc1` (stereo not given), the z-score is -1.02 in assay [1]; -0.701 in assay [2]; -0.831 in assay [3]; -0.682 in assay [4]; -0.193 in [5]; -1.29 in assay [6]. The z-score in assay [7] was -0.82 (inactive); in assay [8] it was -0.539; in assay [9], 0.485; in [10], -0.659 (inactive); in [11], -1.69; in [12] it was 1.74 (inactive). Moreover, the z-score in [13] was -1.04 (inactive); in [15], 0.378 (inactive); in assay [16] it was 0.845 (inactive); in assay [17] it was -0.9 (inactive); in [18], -0.47 (inactive); in [19] it was -1.05. In addition, the composite z-score is 0.625 (inactive) in [14] and 0.155 in assay [20].

Turning to `COC(=O)[C@@]1(Cc2ccc(F)cc2)[C@H]2c3cc(C(=O)N(C)C)n(CCN4CCOCC4)c3C[C@H]2CN1C(=O)c1ccccc1`, the z-score in assay [1] was -1.27; in [2], 0.234; in assay [3], -0.796; in assay [4] it was -1.05; in [5], -0.995; in assay [6], -0.738. Moreover, the z-score in assay [7] was -0.318 (inactive); in assay [8], -0.245; in [9] it was -0.28; in [10] it was 0.389 (inactive); in [11], 0.255; in assay [12] it was 1.22 (inactive). Moreover, the z-score in [13] was -0.663 (inactive); in assay [15] it was 0.0818 (inactive); in assay [16], 0.7 (inactive); in assay [17], 0.187 (inactive); in [18], -0.957 (inactive); in assay [19], 0.874. Besides, the composite z-score was -0.521 (inactive) in assay [14] and 0.138 in [20].

On to `O=C(NCCO)C1=C[C@H](Oc2ccccc2I)[C@@H](O)[C@H](NCc2ccc(F)cc2)C1`, for which the z-score is 0.576 in [1]; 2.37 in assay [2]; -0.793 in assay [3]; -0.217 in [4]; -1.26 in assay [5]; -0.574 in assay [6]. The z-score was 0.471 (inactive) in assay [7]; 0.391 in [8]; 0.185 in [9]; -1.45 (inactive) in assay [10]; -1.47 in assay [11]; -2.04 (inactive) in assay [12]. Further, the z-score in [13] was -0.206 (inactive); in [15], 0.367 (inactive); in assay [16], 0.423 (inactive); in assay [17], -0.802 (inactive); in assay [18] it was -1.44 (inactive); in [19], -0.264. Moreover, the values for the composite z-score in [14] and in [20] were -0.287 (inactive) and 0.181, respectively.
